Measurements reported in PubChem BioAssay (NCATS).
Results filed as inconclusive are left out. Values without a mark were called inactive. Activity calls are given as the source filed them. Calls follow the shape of the dose curve; as a rule, active = well fitted curve in the direction sought with a large enough effect; inconclusive = small, poorly fitted or top-dose-only effect, or another doubt; inactive = no such curve, though single readings can be large; an effect the other way counts as inactive or inconclusive. Positions of bridges follow the written chain, without caps; N, C: chain ends. Non-standard residues stand in square brackets, D forms with d. Residues, ends and D or L forms follow the SMILES beside them. *: point of attachment. X1 = CCC(C)C(N)C1=NC(C(=O)*)CS1; dOrn = NCCC[C@@H](N)C(=O)O
Potency is read from the fitted curve at half-maximal effect.

Assay: BET inhibitor-based combinations targeting novel dependencies in MECOM-rearranged (r) AML: HNT-34 cell line (AID 2202234); also: nearly all actives have a fitted effect of over 35% in size
Settings: HNT-34 AML viability, CellTiter-Glo luminescence, 48 h; series mostly up to 46 µM; viability (% of control): at the top concentration
How it was run: (§1)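 Activity is given as area under the curve and as Z-AUC, mean-centred within each cell line. It comes from 11-point dose curves normalized to DMSO and empty wells. CellTiter-Glo luminescence was read after 48 hr drug exposure of 500 cells/well.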
In the case of COc1cccc2cc(-c3nc(C4CCC(C(=O)O)CC4)n4ncnc(N)c34)[nH]c12 (stereo unspecified), the Potency is reported as 0.833 µM (active). For CC1(C)CC(=O)c2c(C(F)(F)F)nn(-c3ccc(C(N)=O)c(NC4CCC(OC(=O)CN)CC4)c3)c2C1 (stereo unspecified), the Potency was 0.209 µM (active). In the case of Cc1ncc(-c2ccnc(Nc3ccc(S(C)(=O)=O)cc3)n2)n1C(C)C, the Potency is reported as 1.48 µM (active). In the case of Nc1ccccc1NC(=O)c1ccc(CNC(=O)OCc2cccnc2)cc1, the Potency is reported as 2.35 µM (active). In the case of COc1cc(Nc2ncc(F)c(Nc3ccc4c(n3)NC(=O)C(C)(C)O4)n2)cc(OC)c1OC, the Potency is reported as 1.18 µM (active). With CC(C)C[C@H](NC(=O)[C@@H](NC(=O)c1cccc(-c2ccccc2)n1)[C@@H](C)O)B(O)O the Potency was 0.0645 µM (active).

Assay: BET inhibitor-based combinations targeting novel dependencies in MECOM-rearranged (r) AML: UCSD-AML1 cell line (AID 2202235); also: nearly all actives have a fitted effect of over 40% in size;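 as to viability (% of control): plate controls were DMSO vehicle wells for no effect and blank wells for full effect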
Settings: UCSD-AML1 AML cells viability, CellTiter-Glo, 48 h; series mostly up to 46 µM; viability (% of control): at the top concentration
How it was run: as §1
In the case of CC1(C)CC(=O)c2c(C(F)(F)F)nn(-c3ccc(C(N)=O)c(NC4CCC(OC(=O)CN)CC4)c3)c2C1 (stereo unspecified), the Potency is reported as 0.186 µM (active). With O=C(O)c1cnn(-c2nc3cc(OC(F)(F)F)c(Cl)cc3[nH]2)c1 the “viability (% of control)” value was 107%. With CCC(C)C(N)C1=NC(C(=O)N[C@@H](CC(C)C)C(=O)N[C@H](CCC(=O)O)C(=O)N[C@H](C(=O)N[C@H]2CCCCNC(=O)[C@H](CC(N)=O)NC(=O)[C@@H](CC(=O)O)NC(=O)[C@H](Cc3cnc[nH]3)NC(=O)[C@@H](Cc3ccccc3)NC(=O)[C@H]([C@@H](C)CC)NC(=O)[C@@H](CCCN)NC2=O)[C@@H](C)CC)CS1 (stereo partly specified) (X1-L[dE]IK[dOrn]I[dF]H[dD]N; lactam 4-C) the “viability (% of control)” value was 110% [at 15.6 µM]. In the case of Cc1ncc(-c2ccnc(Nc3ccc(S(C)(=O)=O)cc3)n2)n1C(C)C, the Potency is reported as 1.32 µM (active). With Nc1ccccc1NC(=O)c1ccc(CNC(=O)OCc2cccnc2)cc1 the Potency was 1.66 µM (active). In the case of COc1cc(Nc2ncc(F)c(Nc3ccc4c(n3)NC(=O)C(C)(C)O4)n2)cc(OC)c1OC, the Potency is reported as 1.48 µM (active). For CC(C)C[C@H](NC(=O)[C@@H](NC(=O)c1cccc(-c2ccccc2)n1)[C@@H](C)O)B(O)O, the Potency was 0.0723 µM (active).

Assay: BET inhibitor-based combinations targeting novel dependencies in MECOM-rearranged (r) AML: AML-191 cell line (AID 2202236; also: nearly all actives have a fitted effect of over 35% in size;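 as to viability (% of control): plate controls were vehicle wells for no effect and wells without cells for full effect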)
Settings: AML-191 viability, CellTiter-Glo luminescence, 48 h; series mostly up to 46 µM; viability (% of control): at the top concentration
How it was run: (§2)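 Cells were plated at 500 per well and exposed to an 11-point dose series of each drug for 48 hr. Viability was measured by CellTiter-Glo luminescence, normalized to DMSO and empty-well controls, and summarized as AUC and per-cell-line Z-AUC.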
For COC(=O)N1CCN(Cc2cccc(NC(=O)Nc3ccc(C)nc3)c2F)CC1, the “viability (% of control)” value was 88.6%. For CCC(C)C(N)C1=NC(C(=O)N[C@@H](CC(C)C)C(=O)N[C@H](CCC(=O)O)C(=O)N[C@H](C(=O)N[C@H]2CCCCNC(=O)[C@H](CC(N)=O)NC(=O)[C@@H](CC(=O)O)NC(=O)[C@H](Cc3cnc[nH]3)NC(=O)[C@@H](Cc3ccccc3)NC(=O)[C@H]([C@@H](C)CC)NC(=O)[C@@H](CCCN)NC2=O)[C@@H](C)CC)CS1 (stereo partly specified) (X1-L[dE]IK[dOrn]I[dF]H[dD]N; lactam 4-C), the “viability (% of control)” value was 102% [at 15.6 µM]. In the case of Cc1ncc(-c2ccnc(Nc3ccc(S(C)(=O)=O)cc3)n2)n1C(C)C, the Potency is reported as 1.18 µM (active). In the case of Nc1ccccc1NC(=O)c1ccc(CNC(=O)OCc2cccnc2)cc1, the Potency is reported as 2.63 µM (active). In the case of COc1cc(Nc2ncc(F)c(Nc3ccc4c(n3)NC(=O)C(C)(C)O4)n2)cc(OC)c1OC, the Potency is reported as 5.9 µM (active). For CC(C)C[C@H](NC(=O)[C@@H](NC(=O)c1cccc(-c2ccccc2)n1)[C@@H](C)O)B(O)O, the Potency was 0.0811 µM (active).

Assay: BET inhibitor-based combinations targeting novel dependencies in MECOM-rearranged (r) AML: AML-194 cell line (AID 2202237; also: nearly all actives have a fitted effect of over 40% in size;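 as to viability (% of control): plate controls were vehicle wells for no effect and wells without cells for full effect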)
Settings: AML-194 (MECOM-r AML) viability, CellTiter-Glo, 48 h; series mostly up to 46 µM; viability (% of control): at the top concentration
How it was run: as §2
In the case of COC(=O)N1CCN(Cc2cccc(NC(=O)Nc3ccc(C)nc3)c2F)CC1, the “viability (% of control)” value is reported as 96.5%. For O=C(O)c1cnn(-c2nc3cc(OC(F)(F)F)c(Cl)cc3[nH]2)c1, the “viability (% of control)” value was 106%. In the case of CCC(C)C(N)C1=NC(C(=O)N[C@@H](CC(C)C)C(=O)N[C@H](CCC(=O)O)C(=O)N[C@H](C(=O)N[C@H]2CCCCNC(=O)[C@H](CC(N)=O)NC(=O)[C@@H](CC(=O)O)NC(=O)[C@H](Cc3cnc[nH]3)NC(=O)[C@@H](Cc3ccccc3)NC(=O)[C@H]([C@@H](C)CC)NC(=O)[C@@H](CCCN)NC2=O)[C@@H](C)CC)CS1 (stereo partly specified) (X1-L[dE]IK[dOrn]I[dF]H[dD]N; lactam 4-C), the “viability (% of control)” value is reported as 113% [at 15.6 µM]. For Cc1ncc(-c2ccnc(Nc3ccc(S(C)(=O)=O)cc3)n2)n1C(C)C, the Potency was 1.86 µM (active). With Nc1ccccc1NC(=O)c1ccc(CNC(=O)OCc2cccnc2)cc1 the Potency was 4.68 µM (active). For COc1cc(Nc2ncc(F)c(Nc3ccc4c(n3)NC(=O)C(C)(C)O4)n2)cc(OC)c1OC, the Potency was 7.42 µM (active). With CC(C)C[C@H](NC(=O)[C@@H](NC(=O)c1cccc(-c2ccccc2)n1)[C@@H](C)O)B(O)O the Potency was 0.091 µM (active).
